# Active and inactive are the calls of the source. Calls come from the whole dose curve; as a rule, active = well fitted curve in the direction sought with a large enough effect in the repeat runs; inconclusive = weak or mixed curves; inactive = flat fitted curve, though single readings scatter.
# Test: qHTS assay to test for compound auto fluorescence at 590 nm (red) in HEK293 cell free culture (AID 720683)
# Conditions: cell-free medium autofluorescence, Ex540/Em590 red; series mostly up to 46 µM; fluorescence, % of fluorescent control: at the top concentration
# Text: U.S. Tox21 Program National Center for Advancing Translational Sciences [NCATS] NIH Chemical Genomics Center [NCGC] U.S. Environmental Protection Agency [EPA] National Institutes of Environmental Health Sciences [NIEHS] National Toxicology Program [NTP] U.S. Food and Drug Administration [FDA] Tox21 Assay Overview: Compound auto fluorescence often interferes with screening of the compound library against various biological targets and signaling pathways. Some of these compounds may have fluorophoric properties. Such properties may interfere with the assay outputs resulting in false positives and/or negatives. To decrease such complications and ensure the compound activities are relevant in terms of biological response, the Tox21 10K compound library was screened for auto fluorescence. From the fluorophores used as reporter signals in our screening assays, the auto fluorescence equivalencies of compounds against three fluorophores have been evaluated: Triamterene, Fluorescein and Rose Bengal sodium for blue, green and red fluorescence, respectively. The fluorescence intensities were measured using Excitation/Emission wavelengths at 405/460nm, 485/535nm and 540/590nm for blue, green and red labels, respectively. This assay includes the red fluorescence data.
# Tox21 Assay Protocol Summary: 5 uL of culture medium (DMEM containing 10% FBS) per well was dispensed into black wall/clear bottom 1536-well plates using a Multidrop Combi Dispenser (ThermoFisher Scientific, Waltham, MA). After 23 nL compound or DMSO vehicle was transferred into assay plate by a pintool work station (Kalypsys, San Diego, CA), fluorescence intensities in the assay plates were measured by an Envision (PerkinElmer, Shelton, CT) plate reader using three labels for measuring blue, green and red fluorescence at […] 460, 535 and 590nm respectively.
# % is set by controls: 0 for no effect and ±100 for the full control effect.
SMILES,"fluorescence, % of fluorescent control",outcome
NCCCNCCSP(=O)(O)O,0.0077% (inactive),–
CC/C=C\CCOC(C)=O,-0.0013% [at 91.3 µM] (inactive),–
O=C(CCCN1CCN(c2ccccn2)CC1)c1ccc(F)cc1,0.057% (inactive),–
CC(C)(C)c1ccc(O)c(O)c1,–,inactive
CCC(C)C1CCCCC1=O (stereo not given),-0.0581% [at 91.3 µM] (inactive),–
O=[N+]([O-])c1ccc(F)cc1F,-0.0914% [at 91.3 µM] (inactive),–
O=C1CC2CC1C1CCCC21 (stereo not given),-0.101% [at 91.3 µM] (inactive),–
NCCc1cnc[nH]1,-0.621% (inactive),–
CC(=O)Nc1ccc(S(N)(=O)=O)cc1,-0.0249% [at 91.3 µM] (inactive),–
O=C1CCCCCCCCCCCN1,–,inactive
CN(C)CCCN1c2ccccc2CCc2ccc(Cl)cc21,–,inactive
Cn1c(N)c(N=O)c(=O)n(C)c1=O,-0.298% [at 95.7 µM] (inactive),–
CCn1ccnc1CC1COc2ccccc2O1 (stereo not given),-0.169% (inactive),–
O=S(O)CO,–,inactive
CCOC(=O)CCC(C)=O,0.0295% [at 91.3 µM] (inactive),–
C[C@H]1C[C@@H](O)CC(C)(C)C1,0.101% [at 91.3 µM] (inactive),–
Cc1cccc(C)c1NC(=O)C(C)N (stereo not given),0.061% [at 18.6 µM] (inactive),–
C/C=C(\C)C#N,-0.173% [at 91.3 µM] (inactive),–
COC(=O)CC(C)=O,-0.21% [at 91.3 µM] (inactive),–
CCC(=O)OC(C)c1ccccc1 (stereo not given),0.0137% [at 91.3 µM] (inactive),–

SMILES,"fluorescence, % of fluorescent control",outcome
O=C(O)CCCc1ccccc1,-0.529% (inactive),–
NC(=O)c1cn(Cc2c(F)cccc2F)nn1,-0.44% (inactive),–
N=C(N)c1ccc2cc(OC(=O)c3ccc(N=C(N)N)cc3)ccc2c1,-0.039% (inactive),–
CO/N=C(/C(=O)N[C@@H]1C(=O)N2C(C(=O)OCOC(=O)C(C)(C)C)=C(C)CS[C@H]12)c1csc(N)n1,0.163% (inactive),–
COC(=O)c1ccc(C)cc1C1=NC(C)(C(C)C)C(=O)N1 (stereo not given),0.0043% [at 91.3 µM] (inactive),–
Cc1ccc(C#N)cc1,0.108% [at 91.3 µM] (inactive),–
CC(C)CCCC(C)N (stereo not given),-0.434% (inactive),–
CC(C)CNCC(C)C,-0.0892% [at 91.3 µM] (inactive),–
C=C[Si](OC(=C)C)(OC(=C)C)OC(=C)C,0.167% [at 91.3 µM] (inactive),–
Cn1cc(S(C)=O)c(=O)c2ccc(F)cc21 (stereo not given),-0.47% (inactive),–
O=C[C@H](O)[C@@H](O)[C@H](O)[C@H](O)CO,–,inactive
COc1ccccc1OCC(O)CN1CCN(CC(=O)Nc2c(C)cccc2C)CC1 (stereo not given),-0.0173% (inactive),–
COc1c(N2C[C@@H]3CCCN[C@@H]3C2)c(F)cc2c(=O)c(C(=O)O)cn(C3CC3)c12,–,inactive
C=C1CC[C@H]2C[C@@H]1C2(C)C,-0.0481% [at 91.3 µM] (inactive),–
c1ccc([C@H]2CN3CCSC3=N2)cc1,-0.0342% (inactive),–
CN1CCN(c2cc3c(cc2F)c(=O)c(C(=O)O)cn3-c2ccc(F)cc2)CC1,-0.319% (inactive),–
CC[N+](C)(C)c1cccc(O)c1,-0.341% [at 18.6 µM] (inactive),–
Nc1ccccc1S(=O)(=O)O,-0.5% [at 91.3 µM] (inactive),–
Oc1ccc(C2CNCCc3c2cc(O)c(O)c3Cl)cc1 (stereo not given),-0.0449% (inactive),–
CN(C(=O)c1c(O)c2ccccc2n(C)c1=O)c1ccccc1,0.234% (inactive),–

# Source: PubChem BioAssay (Tox21)
